Sfp inh = blocks B. subtilis Sfp PPTase activity | Potency, µM, hits mostly inhibitors | Biochemical Sfp PPTase activity, qHTS | hit rate 3.5% among 310,000 | Q9F4F7;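 note: the enzyme is Sfp with the accession as filed and its product quenches rhodamine fluorescence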
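With Hepes-Na pH 7.6 buffer containing 10 mM MgCl2, Sfp (15 nM) modified BHQ-2-YbbR (12.5 uM) using rhodamine-CoA (5 uM). Two reads 30 minutes apart at 525/598 nm yielded each well's rate.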
PLK1 PBD inh = inhibitors of human PLK1 polo-box domain binding. P53350. Plk1 PBD binding of FITC phosphopeptide, fluorescence polarization. Potency, µM, actives largely listed as inhibitors. hit rate 2.8% among 360,000; note: series mostly up to about 57 µM; nearly all actives have a fitted effect of over 65% in size
G9a inh = blocks human histone lysine methyltransferase G9a. Q96KQ7. G9a H3K9 monomethylation, AlphaScreen, 2 h. Potency, µM (doses to about 102 µM), usual class: inhibitors. hit rate 8.8% among 350,000. AID 504332; note: nearly all actives have a fitted effect of over 75% in size
Target sequence (Q96KQ7 913-1193 limits assumed): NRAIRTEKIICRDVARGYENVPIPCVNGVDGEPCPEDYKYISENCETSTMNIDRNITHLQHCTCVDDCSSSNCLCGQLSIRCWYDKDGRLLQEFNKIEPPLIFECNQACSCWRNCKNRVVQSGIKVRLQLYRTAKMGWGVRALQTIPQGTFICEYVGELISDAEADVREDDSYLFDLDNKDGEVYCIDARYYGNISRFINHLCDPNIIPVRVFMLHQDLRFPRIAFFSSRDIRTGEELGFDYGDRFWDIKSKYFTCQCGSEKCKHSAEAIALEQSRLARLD
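G9a (20 nM) preincubated 15 min RT with compounds, then 500 nM biotinylated H3K9 peptide and 20 uM SAM added; 2 h RT reaction. Monomethyl-H3K9 product detected by AlphaScreen with anti-H3K9me1 antibody, streptavidin donor and anti-rabbit IgG acceptor beads.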
JMJD2A Tudor inh = JMJD2A Tudor domain (human) inhibition; O75164; AlphaScreen JMJD2A-Tudor / H3K4me3 peptide binding; Potency, µM (series often up to 114 µM), most hits filed as inhibitors; hit rate 4.4% among 390,000; AID 504339; note: nearly all actives have a fitted effect of over 50% in size
HP1b binding inh = inhibitors of HP1-beta chromodomain binding to methylated histone tails; hit rate 0.56% among 390,000; AID 540317; Potency, µM (series often up to 114 µM), most hits filed as inhibitors; AlphaScreen HP1-beta / biotin-H3K9me3 peptide binding; P83916; note: nearly all actives have a fitted effect of over 70% in size
Target sequence (P83916 whole entry, looked up): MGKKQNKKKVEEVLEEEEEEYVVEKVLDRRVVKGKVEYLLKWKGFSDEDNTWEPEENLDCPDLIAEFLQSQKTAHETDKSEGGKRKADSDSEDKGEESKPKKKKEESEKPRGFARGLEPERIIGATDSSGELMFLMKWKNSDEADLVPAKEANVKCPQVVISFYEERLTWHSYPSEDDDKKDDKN
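AlphaScreen: HP1-beta (50 nM) preformed 30 min with biotin-H3(1-18)K9me3 peptide (50 nM) in PBS pH 7.4, 0.01% Tween-20. Compound added for 30 min at RT, then streptavidin donor/nickel chelate acceptor beads (10 ug/mL) for 30 min.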
BAZ2B block = inhibitors of human BAZ2B bromodomain; AlphaScreen BAZ2B-H3K14Ac peptide displacement; Potency, µM (titrated, usually from 114 µM), most hits filed as inhibitors; hit rate 4.4% among 360,000; note: nearly all actives have a fitted effect of over 60% in size
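Compounds, titrated to a top concentration of 110 uM, were incubated 30 min at room temperature with preformed BAZ2B/acetyl-K14 H3 peptide complex (50 nM each). Proximity signal was measured by AlphaScreen after 20 min with beads.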
Hits are given with their value; i = inactive; ? = inconclusive; nt = no result shown; [ ] = remark or other dose. Rows were chosen to be rich in hits. Some 12% of all compounds tested hit in one or more screens of this group. Calls come from the whole dose curve; as a rule, active = well fitted curve in the direction sought with a large enough effect; inconclusive = small, poorly fitted or top-dose-only effect, or another doubt; inactive = no such curve, though single readings can be large; an effect the other way counts as inactive or inconclusive.

SMILES	Sfp inh	PLK1 PBD inh	G9a inh	JMJD2A Tudor inh	HP1b binding inh	BAZ2B block
O=C1CCCCCN1Sc1ccccc1	25µM	1.1µM	10µM	i	i	i
COc1cccc(/C=C2\SC(=O)N(CCC(=O)N3CCC(C(=O)O)CC3)C2=O)c1	i	i	70.8µM	i	i	?
Cc1cc(C)c2sc(N(CCN(C)C)C(=O)c3cc(Cl)sc3Cl)nc2c1	i	i	45µM	?	i	nt
O=C(Nc1cccc(S(=O)(=O)N2CCCCC2)c1)c1ccco1	nt	i	i[12.7 µM]	i	i	i
CC1CCN(S(=O)(=O)c2ccc3nc(NCc4ccccc4)ccc3c2)CC1	nt	nt	i	i	i	i
Cc1cc(Cl)ccc1OCC(=O)OCC(=O)NCCNC(=O)COC(=O)COc1ccc(Cl)cc1C	nt	i	nt	i	i	nt
Cc1ccc2nc(-c3ccc(Cl)c(NC(=O)COc4cccc(C)c4C)c3)oc2c1	nt	nt	i	i	i	i
COC(=O)C1=C(C)N(Cc2ccccc2)C2=C(C(C)=O)C(c3ccccc3)[C@@](O)(C(=O)OC)C(=O)N2C1c1ccccc1 (stereo partly specified)	i	nt	nt	nt	nt	nt
O=c1c2ccccc2nnn1CSc1nnc(COc2ccc(Cl)cc2)n1Cc1ccco1	i	i	i[0.0925 µM]	?	i	?
COc1ccc(CC(=O)NC2CC(=O)N(c3cccc(F)c3)C2)cc1 (stereo unspecified)	nt	nt	i	i	i	i
COc1ccc(NC(=O)Cc2nnc(SCC(=O)Nc3nccs3)n2C)cc1	i	i	i	?	i	i
COc1ccc(CNC(=O)c2ccc3c(c2)N(C)C(=O)C2CCCCN32)cc1OC (stereo unspecified)	nt	nt	i	i	i	i
CN(C)CC(CCC(CN(C)C)C(=O)c1ccccc1)C(=O)c1ccccc1 (stereo unspecified)	i	13.4µM	44.7µM	i	i	i
O=S(=O)(Nc1nc2ccccc2nc1NCc1ccco1)c1cccs1	i	i	50µM	i	i	i
COc1cc(C(=O)CCN2CCC(c3ccccc3)C2)cc(OC)c1OC (stereo unspecified)	i	27µM	3.5µM	i	i	i
c1ccc2sc(NCC3CCCO3)nc2c1 (stereo unspecified)	i	i	i	i	i	i
CCOC(=O)C1=CCN(S(=O)(=O)c2ccccc2Br)C1c1ccccc1 (stereo unspecified)	nt	i	nt	nt	nt	nt
COC(=O)c1ccccc1NC(=O)COC(=O)c1ccccc1N=Nc1ccc(N(C)C)cc1	i	i	8.91µM	31.6µM	?	8.91µM
COc1ccc(/C=C/CN2CCC(CO)(Cc3ccccc3Cl)CC2)cc1	i	i	i[12.7 µM]	i	i	?
CC(=O)c1ccc2cccc3c2c1N=CN3C	?	i	44.7µM	i	i	i
Cc1cc(C(=O)COC(=O)c2n[nH]c3ccccc23)c(C)n1C	i	i	?	63.1µM	i	?
Cc1nc(SC2CC(=O)N(c3ccccc3)C2=O)n[nH]1 (stereo unspecified)	16µM	30µM	nt	?	?	?
CCC(CC)C(=O)Nc1ccc(OCc2cc(=O)n3c4c(sc3n2)CCCC4)cc1	nt	nt	i	i	i	i
N#Cc1nc(COc2ccc(Cl)cc2Cl)oc1N1CCN(c2ccccc2)CC1	i	i	i[2.33 µM]	i	i	?
Nc1ccc(C=C2C=Cc3ccccc32)cc1	nt	i	nt	35.5µM	?	nt
SMILES	Sfp inh	PLK1 PBD inh	G9a inh	JMJD2A Tudor inh	HP1b binding inh	BAZ2B block
CCN(C(=O)COC(=O)c1ccc(Cl)nc1)C1CCS(=O)(=O)C1 (stereo unspecified)	i	i	i	i	i	i
CCOC(=O)CNC(=S)N(Cc1ccco1)Cc1ccccc1Cl	i	?	?	i	i	i
CN(C)c1ccc(O)c2c1C[C@@H]1C[C@H]3C(N(C)C)C(=O)C(C(N)=O)=C(O)[C@@]3(O)C(=O)C1=C2O (stereo partly specified)	i	nt	i[2.33 µM]	nt	nt	nt
O=C(Cn1c(SCC(=O)Nc2ccc(F)cc2)nc2ccccc21)NCc1ccccc1Cl	nt	nt	i	i	i	i
C/C(=N/NS(=O)(=O)c1cccc([N+](=O)[O-])c1)c1ccncc1	i	2.99µM	35.5µM	i	i	?
COc1cc(C)c(Cl)cc1S(=O)(=O)NCCc1c(C)[nH]c2ccccc12	nt	nt	i	?	i	32µM
CC(=O)N1CCN(CC(C)(C)NS(=O)(=O)c2ccccc2)CC1	nt	i	nt	i	i	nt
CCC1Sc2ccc(S(=O)(=O)CCC(=O)N3CCc4ccccc43)cc2NC1=O (stereo unspecified)	i	i	nt	i	i	i
CC1=NN(c2ccc(Br)cc2)C(=O)/C1=C/c1ccc(-c2ccccc2C(=O)O)o1	i	11.9µM	35.5µM	31.6µM	?	35.5µM
CC(C)N1CCc2c(sc(NC(=O)c3cc(-c4cccs4)nc4ccccc34)c2C(N)=O)C1	?	i	11.2µM	?	i	39.8µM
O=c1ccc2ccc(Oc3ccc(Cl)cc3[N+](=O)[O-])cc2o1	i	i	31.6µM	?	i	?
CCN(CC)CCC(c1ccc(N(C)C)cc1)c1c(OC)cc(OC)c2c(-c3ccccc3)cc(=O)oc12 (stereo unspecified)	56µM	i	?	22µM	?	32µM
CCOc1ccccc1NC(=O)C(NS(=O)(=O)c1ccc2c(c1)CCC(=O)N2)c1ccccc1 (stereo unspecified)	nt	nt	i	i	i	i
CCCCOC(=O)c1ccc(Nc2nc3ccccc3c3nnc(C)n23)cc1	nt	nt	i	i	i	i
CC(C)N=C1NN=C(c2ccc(F)cc2)CS1	56.2µM	i	?	i	i	i
CCOc1ccc2[nH]c(=S)[nH]c2c1	i	i	?	44.7µM	i	i
Cc1ccn2c(=O)cc(C)nc2c1	i	i	i	i	i	i
COc1ccc(N(CC(=O)N2CCCCCC2)S(C)(=O)=O)cc1Cl	i	i	nt	i	i	i
CCN1C(=O)/C(=C\C=C2/C=CC=CN2CC)SC1=S	?	i	10µM	?	40µM	22µM
COc1ccc(C(C)(O)c2nc(-c3csc4ccccc34)cs2)cc1 (stereo unspecified)	nt	i	nt	nt	nt	nt
CCn1c(C)nc2cc(C(=O)N/N=C/c3cccc(OC)c3O)ccc21	i	i	79µM	?	i	i

Compound activity (PubChem BioAssay)
